# About 1,500 (3.8%) of roughly 39,000 compounds were called active. For the sample, actives were picked, then their nearest neighbours and some compounds at random.
# Tested on: HSkMC (human skeletal muscle cells)
# Experiment: cytotoxicity call (relative viability < 0.9)
# Conditions: 10 µM
row,Structure (SMILES),cytotoxicity call
1,C[C@@H]1CN([C@H](C)CO)C(=O)c2cc(NS(C)(=O)=O)ccc2O[C@@H](C)CCCCO[C@@H]1CN(C)C(=O)CCCN(C)C,inactive
2,Cc1noc(C)c1NC(=O)N(C)C[C@H]1Oc2ccc(NC(=O)Nc3ccc(C(F)(F)F)cc3)cc2C(=O)N([C@H](C)CO)C[C@@H]1C,inactive
3,CC(C)Cn1cnc2c1c(=O)n(C)c(=O)n2C,inactive
4,O=C(C[C@@H]1CC[C@H]2[C@@H](COC[C@@H](O)CN2S(=O)(=O)c2ccc(Oc3ccccc3)cc2)O1)NCCN1CCCCC1,inactive
5,COc1ccc(S(=O)(=O)Nc2ccc3c(c2)C(=O)N([C@@H](C)CO)C[C@@H](C)[C@@H](CN(C)Cc2ccncc2)O3)cc1,inactive
6,C[C@@H]1CCCCO[C@@H](CN(C)C(=O)Nc2cccc3ccccc23)[C@H](C)CN([C@@H](C)CO)C(=O)c2cc(NS(=O)(=O)c3ccc(F)cc3)ccc2O1,inactive
7,C[C@H]1CCCCO[C@H](CN(C)Cc2ccc(Cl)c(Cl)c2)[C@@H](C)CN([C@@H](C)CO)C(=O)c2cc(NC(=O)Nc3ccc4c(c3)OCO4)ccc2O1,inactive
8,C[C@@H]1CN([C@H](C)CO)C(=O)c2cc(Br)cnc2O[C@H]1CN(C)Cc1ccc2c(c1)OCO2,inactive
9,O=C1CN(C(=O)c2ccccc2)C(=S)N1,inactive
10,C[C@@H]1CN([C@@H](C)CO)S(=O)(=O)c2ccc(-c3cncnc3)cc2O[C@H]1CN(C)C(=O)Cc1cccnc1,inactive
11,CCCN(C)C[C@@H]1OCCCC[C@@H](C)Oc2ccc(NC(=O)Nc3ccc(OC)cc3)cc2C(=O)N([C@H](C)CO)C[C@@H]1C,inactive
12,C[C@@H]1CCCCO[C@H](CN(C)S(=O)(=O)c2ccc(F)cc2)[C@@H](C)CN([C@@H](C)CO)C(=O)c2cc(NC(=O)Nc3ccc(F)cc3)ccc2O1,inactive
13,COc1ccc(S(=O)(=O)Nc2ccc3c(c2)C(=O)N([C@@H](C)CO)C[C@H](C)[C@H](CN(C)Cc2ccc(Cl)c(Cl)c2)O3)cc1,inactive
14,C[C@H](CO)N1C[C@H](C)[C@H](CN(C)S(C)(=O)=O)OCCCC[C@H](C)Oc2ccc(NS(=O)(=O)c3ccc(F)cc3)cc2C1=O,inactive
15,COc1ccc(NC(=O)Nc2cccc3c2O[C@H](CN(C)Cc2ccc(Cl)c(Cl)c2)[C@@H](C)CN([C@@H](C)CO)C3=O)cc1,active
16,C[C@@H]1CN([C@H](C)CO)C(=O)c2cc(NC(=O)C3CCCCC3)ccc2O[C@@H]1CN(C)Cc1ccc(-c2ccccc2)cc1,inactive
17,C[C@@H]1CN([C@@H](C)CO)C(=O)c2cccc(NC(=O)Nc3ccc(C(F)(F)F)cc3)c2O[C@@H]1CN(C)C(=O)Nc1cccc2ccccc12,active
18,C[C@H](CO)N1C[C@H](C)[C@@H](CN(C)S(=O)(=O)c2cccs2)Oc2ccc(NS(C)(=O)=O)cc2C1=O,inactive
19,C[C@@H]1CCCCO[C@@H](CN(C)C(=O)Nc2ccc(F)cc2)[C@@H](C)CN([C@@H](C)CO)C(=O)c2cc(NC(=O)Nc3ccc(F)cc3)ccc2O1,inactive
20,COc1ccc2c3c([nH]c2c1)[C@H](CO)N(C[C@]13CCN(CC1)C(=O)Nc1cccc(c1)F)C(=O)c1ccc(cc1)F,inactive
21,Cc1ccc(S(=O)(=O)N(C)C[C@H]2Oc3ccc(NS(=O)(=O)c4ccc(F)cc4)cc3C(=O)N([C@@H](C)CO)C[C@H]2C)cc1,inactive
22,Cc1ccc(S(=O)(=O)Nc2ccc3c(c2)C(=O)N([C@@H](C)CO)C[C@@H](C)[C@@H](CN(C)Cc2ccc(Oc4ccccc4)cc2)O3)cc1,active

row,Structure (SMILES),cytotoxicity call
1,C[C@@H]1CN([C@H](C)CO)C(=O)c2cc(NC(=O)Nc3ccc(F)cc3)ccc2O[C@H]1CN(C)C(=O)Nc1ccc(C(F)(F)F)cc1,inactive
2,Cc1ccc(F)c(S(=O)(=O)N2[C@@H]3CC[C@@H](C3)[C@H]2c2nc3cccc(OCc4ccc(F)cc4)c3[nH]2)c1,inactive
3,C[C@@H]1CCCCO[C@H](CN(C)Cc2ccc(C(F)(F)F)cc2)[C@H](C)CN([C@@H](C)CO)C(=O)c2cc(NC(=O)Cc3ccccc3)ccc2O1,inactive
4,C[C@@H]1CN([C@@H](C)CO)C(=O)c2cccc(NC(=O)Nc3ccc(C(F)(F)F)cc3)c2O[C@H]1CN(C)Cc1ccc(Cl)c(Cl)c1,active
5,Cc1noc(C)c1S(=O)(=O)N(C)C[C@H]1Oc2ccc(NC(=O)NC3CCCCC3)cc2CC(=O)N([C@@H](C)CO)C[C@H]1C,inactive
6,C[C@@H]1CCCCO[C@@H](CN(C)Cc2ccc(C(F)(F)F)cc2)[C@H](C)CN([C@@H](C)CO)C(=O)c2cc(N(C)C)ccc2O1,inactive
7,COC(=O)c1cccnc1,inactive
8,C[C@@H]1CN([C@H](C)CO)C(=O)c2cc(NC(=O)Nc3ccc(C(F)(F)F)cc3)ccc2O[C@@H](C)CCCCO[C@H]1CN(C)Cc1ccc2c(c1)OCO2,active
9,COc1ccc(NC(=O)Nc2cccc3c2O[C@@H](CN(C)Cc2ccc(Cl)c(Cl)c2)[C@@H](C)CN([C@H](C)CO)C3=O)cc1,inactive
10,CCCCCc1ccccn1,inactive
11,C[C@H](CO)N1C[C@H](C)[C@@H](CN(C)C(=O)CCCN(C)C)OCCCC[C@H](C)Oc2ccc(NS(=O)(=O)c3cn(C)cn3)cc2C1=O,inactive
12,C[C@@H]1CN([C@H](C)CO)C(=O)c2cc(NC(=O)CCCCCC(=O)Nc3ccccc3N)ccc2O[C@H]1CN(C)Cc1ccc(-c2ccccc2)cc1,active
13,CN1C(=O)c2cc(NS(=O)(=O)c3ccc(F)cc3)ccc2OC[C@@H]2O[C@H](CC(=O)NCC(F)(F)F)CC[C@H]21,inactive
14,C/C(=C\CO)CC[C@H](C)CCC[C@H](C)CCCC(C)C,inactive
15,C[C@H](CO)N1C[C@H](C)[C@H](CN(C)Cc2ccc(O)cc2)OCc2ccccc2-c2c(n(C)c3ccccc23)C1=O,inactive
16,C[C@H]1CN([C@@H](C)CO)C(=O)Cc2cc(NS(=O)(=O)c3cccs3)ccc2O[C@@H]1CN(C)Cc1ccncc1,inactive
17,CC(C)NC(=O)N(C)C[C@H]1OCCCC[C@H](C)Oc2ccc(NS(C)(=O)=O)cc2C(=O)N([C@@H](C)CO)C[C@@H]1C,inactive
18,CO[C@@H]1CN(C)C(=O)c2cc(NC(=O)Nc3ccccc3F)ccc2OC[C@@H](C)N(CCC(F)(F)F)C[C@H]1C,inactive
19,COc1ccc(S(=O)(=O)N(C)C[C@H]2Oc3c(NC(=O)Nc4c(C)noc4C)cccc3C(=O)N([C@@H](C)CO)C[C@H]2C)cc1,inactive
20,C[C@H]1CCCCO[C@H](CN(C)S(=O)(=O)c2cccs2)[C@@H](C)CN([C@@H](C)CO)C(=O)c2cc(NC(=O)Nc3cccc4ccccc34)ccc2O1,inactive
21,C[C@@H]1CN([C@@H](C)CO)C(=O)c2cc(NC(=O)Nc3ccc(F)cc3)ccc2O[C@@H](C)CCCCO[C@@H]1CN(C)C(=O)CCCN(C)C,inactive
22,COc1ccc(NC(=O)N(C)C[C@H]2Oc3c(NC(=O)Nc4ccc(C(F)(F)F)cc4)cccc3C(=O)N([C@@H](C)CO)C[C@H]2C)cc1,inactive

row,Structure (SMILES),cytotoxicity call
1,C[C@@H]1CN([C@@H](C)CO)C(=O)c2cccc(NC(=O)NC3CCCCC3)c2O[C@@H]1CN(C)C(=O)Nc1ccc(C(F)(F)F)cc1,active
2,CCOC(=O)c1c(CN2CCN(c3ccccc3C)CC2)n(-c2ccccc2)c2cc(Br)c(O)cc12,active
3,C[C@H]1CN([C@@H](C)CO)C(=O)c2cc(NS(=O)(=O)c3cn(C)cn3)ccc2O[C@@H]1CN(C)C(=O)Nc1ccccc1,inactive
4,O=C(C[C@H]1C=C[C@@H](NS(=O)(=O)c2ccc(F)cc2)[C@@H](CO)O1)N1CCC(Cc2ccccc2)CC1,inactive
5,C[C@@H]1CCCCO[C@@H](CN(C)C(=O)c2ccccc2)[C@H](C)CN([C@H](C)CO)C(=O)c2cc(NC(=O)Nc3cccc4ccccc34)ccc2O1,inactive
6,C[C@H]1CN([C@@H](C)CO)C(=O)Cc2cc(NC(=O)Nc3ccc(F)cc3)ccc2O[C@H]1CN(C)Cc1ccc(-c2ccccc2)cc1,active
7,COC(=O)[C@H]1c2cc3c(c(O)c2[C@@H](O[C@@H]2O[C@H](C)[C@H](OC)[C@](C)(OC)[C@@H]2OC)C[C@@]1(C)O)C(=O)c1c(O)cc2c(c1C3=O)O[C@H]1O[C@@]2(C)[C@@H](O)[C@H](N(C)C)[C@@H]1O,inactive
8,CSCC[C@H](NC(=O)[C@@H](N)Cc1c[nH]c2ccccc12)C(=O)N[C@@H](CC(=O)O)C(=O)N[C@@H](Cc1ccccc1)C(N)=O,inactive
9,CC1(C)CC(=O)c2c(C(F)(F)F)nn(-c3ccc(C(N)=O)c(N[C@H]4CC[C@H](OC(=O)CN)CC4)c3)c2C1,active
10,C[C@H]1CN([C@@H](C)CO)C(=O)Cc2cc(NC(=O)CCCN(C)C)ccc2O[C@@H]1CN(C)C(=O)Nc1ccc2c(c1)OCO2,inactive
11,COc1c(-c2coc3cc4c(cc3c2=O)CC(O)C(C)(C)O4)ccc2c1C=CC(C)(C)O2 (stereo not given),active
12,O=C(C[C@@H]1C[C@@H]2c3cc(NS(=O)(=O)c4ccc(F)cc4)ccc3O[C@@H]2[C@H](CO)O1)NCCN1CCCCC1,inactive
13,CC(C)NC(=O)Nc1ccc2c(c1)C(=O)N([C@@H](C)CO)C[C@@H](C)[C@H](CN(C)CC1CCCCC1)OCCCC[C@@H](C)O2,inactive
14,COc1ccc(S(=O)(=O)Nc2ccc3c(c2)CC(=O)N([C@@H](C)CO)C[C@H](C)[C@@H](CN(C)S(=O)(=O)c2cn(C)cn2)O3)cc1,inactive
15,C[C@H](CO)N1C[C@H](C)[C@H](CN(C)C(=O)NC2CCCCC2)Oc2ccc(NS(=O)(=O)c3cn(C)cn3)cc2CC1=O,inactive
16,Cc1ccccc1[C@@H](c1ncccc1C)N(C)C(=O)C1CCN(CCOc2ccc3ccccc3c2)CC1,inactive
17,C[C@@H]1CN([C@@H](C)CO)C(=O)c2cccc(NC(=O)CCCCCC(=O)Nc3ccccc3N)c2O[C@H]1CN(C)Cc1ccc(Cl)c(Cl)c1,inactive
18,C[C@@H]1CN([C@H](C)CO)C(=O)Cc2cc(NC(=O)CCC(F)(F)F)ccc2O[C@H]1CN(C)Cc1ccc(-c2ccccc2)cc1,inactive
19,C[C@@H]1CN([C@@H](C)CO)C(=O)c2cc(NC(=O)Nc3ccc(C(F)(F)F)cc3)ccc2O[C@@H]1CN(C)S(=O)(=O)c1ccc(Cl)cc1,active
20,Cc1noc(C)c1NC(=O)Nc1ccc2c(c1)C(=O)N([C@@H](C)CO)C[C@H](C)[C@@H](CN(C)C(=O)Nc1cccc3ccccc13)OCCCC[C@H](C)O2,inactive
21,C[C@@H]1CN([C@@H](C)CO)C(=O)c2cc(NS(=O)(=O)c3ccccc3)ccc2O[C@@H]1CN(C)Cc1ccc(-c2ccccc2)cc1,active

# From the antibiotic and cytotoxicity screens of Wong et al. (2023)
